Measurements reported in the supplement of paper PMC13380429.
Values without a mark were called inactive.

Tested on: Vero E6 infected with SARS-CoV-2
Assay: inhibition of SARS-CoV-2 cytopathic effect; higher = more antiviral protection, active = above 15
Conditions: 48 h

SMILES | inhibition of SARS-CoV-2 cytopathic effect (1 nM) | inhibition of SARS-CoV-2 cytopathic effect (8.33 nM) [%] | inhibition of SARS-CoV-2 cytopathic effect (100 nM) [%] | inhibition of SARS-CoV-2 cytopathic effect (833.33 nM) [%] | inhibition of SARS-CoV-2 cytopathic effect (10000 nM) [%]
CC1=C(/C=C/C(C)=C/C=C/C(C)=C/C(=O)Nc2ccc(O)cc2)C(C)(C)CCC1 [fenretinide] | 2.01% | 1.04 | 0.95 | -0.67 | 2.45
CNc1nc(-c2ccc3c(N)n[nH]c3c2)cc(N2C[C@@H](C(=O)NC3CCCCC3)CC[C@H]2C)n1 | 2.6% | 3.93 | 1.23 | 0.1 | -5.35
O=C(O)/C=C\c1c[nH]cn1 [cis-Urocanic acid] | 0.865% | -1.24 | -1.15 | -0.955 | 1.12
C[C@@]12C[C@@]3(O)O[C@@H](O1)[C@]1(COC(=O)c4ccccc4)[C@H]3C[C@@]12O[C@@H]1O[C@H](CO)[C@@H](O)[C@H](O)[C@H]1O [paeoniflorin] | -0.01% | 0.45 | 0.1 | 0.8 | 0.46
COC(=O)C1=C(C)NC(C)=C(C(=O)OC)C1c1ccccc1[N+](=O)[O-] [nifedipine] | -0.99% | 0.14 | -0.27 | 3.23 | 4.43
Cc1ccccc1CN1C(=O)C2=C(CCN(Cc3ccccc3)C2)N2CCN=C12 | 0.63% | 0.83 | 0.4 | 3.83 | 0.84
CSc1ccc(C(=O)c2[nH]c(=O)[nH]c2C)cc1 [enoximone] | -4.27% | -5.05 | -6.45 | -4.44 | -2.39
O=C(Oc1ccccc1C(=O)O)c1ccccc1O [sasapyrine] | -6.73% | -8.94 | -2.49 | -6.28 | -11.8
CCC1(C)CC(=O)NC1=O (stereo not given) [ethosuximide] | -0.56% | 1.45 | 1.18 | 1.39 | -4.8
CCN(CC)CCOC(=O)C1(C2CCCCC2)CCCCC1 [dicycloverine] | 17.5% (active) | 0.53 | 2.57 | 0.85 | 1.16
Cc1oc(-c2ccccc2)nc1CCC(=O)c1ccc(CC2SC(=O)NC2=O)cc1 (stereo not given) [darglitazone] | 2.44% | 3.08 | -5.6 | -5.76 | -1.67
OC[C@@H](O)[C@@H](O)[C@H](O)[C@@H](O)CO [sorbitol] | 0.49% | -0.64 | -0.23 | 1.86 | 1.46
COc1cc2c3cc1Oc1cc(ccc1O)C[C@@H]1c4c(cc(OC)c(O)c4Oc4ccc(cc4)C[C@@H]3N(C)CC2)CC[N+]1(C)C [tubocurarine] | -3.23% | -3.95 | -2.68 | 0.38 | 1.45
CC(C)(C)NS(=O)(=O)c1cncc(-c2cc(F)c3nc(N)nn3c2)c1 | 3.23% | 2.61 | -1.19 | 0.27 | 0.39
CS(=O)(=O)n1cc2c(n1)CN([C@H]1CO[C@H](c3cc(F)ccc3F)[C@@H](N)C1)C2 [omarigliptin] | -0.75% | 1.81 | 0.23 | 1.96 | 0.42
CC(CCc1ccc(O)cc1)NCC(O)c1ccc(O)cc1 (stereo not given) [ractopamine] | -2.7% | -0.49 | -1.47 | -0.11 | 1.53
O=C(c1ccc(Cl)o1)N1CC2CNCC2C1 (stereo not given) | -0.08% | 1.51 | 2.2 | 1.83 | 0.93
